# ± gives the standard deviation of the averaged measurements. Over roughly 25,000 sequences, “ln(normalized median fluorescence intensity)” has its median near 8.6; the highest 2% begin near 10. The entries come from a sample that favours the highest values as a whole.
# Test system: PfAP2-EXP AP2 domain (GST-tagged)
# Assay: gcPBM binding intensity (ln(normalized median fluorescence intensity)); higher = stronger DNA binding
# Procedure, shortened: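 Using an Agilent 4 × 180k array, primer-extended double-stranded 36-bp intergenic genomic probes and negative controls were exposed for 1 h to GST-fused P. falciparum DNA-binding domains expressed in E. coli. Binding was carried out in 1× PBS with 1% milk, 0.2 mg/ml BSA, 0.5% salmon testes DNA and 0.03% Triton X-100, and protein was detected with Alexa488 anti-GST antibody and a 488 nm scan. Binding intensity is the highest Masliner-normalised natural-log median intensity across replicate spots of either probe orientation.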
row,Sequence,gcPBM binding intensity (ln)
1,AAAAAAAAAAAAAAAGCACACATATAAATATGAATA [CACACA_site8391],8.41 ± 0.24
2,ATATGTTATATAAATATATATATATATATATATATA [TGCATGCA_negctrl_site594],10.1 ± 0.33
3,AATATAAGAATATATACACACATAAATACATACATA [CACACA_site4128],8.6 ± 0.31
4,ATATTTTATTATTGTTGTACTTTTTTTTGATTGTTT [XGTACX_site4090],8.81 ± 0.42
5,TTATTGTAAATATATGCATGTGCAAAATGAAAAAAA [TGCATGCA_site399],9.07 ± 0.18
6,AAACAAAATATGGTTCATGAGCAAAAGTTTATTTTG [XGTACX_negctrl_site531],8.69 ± 0.47
7,CTCATCCTTACATACACACACATATATTTATTTATA [CACACA_site6202],8.99 ± 0.39
8,ATATATTTACTTAATACACACAAAAAAAAAAAAAAA [CACACA_site3657],8.21 ± 0.52
9,AACAGACAGAAACACACACACATATATATATATATA [CACACA_site3394],10 ± 0.41
10,TATACACCCGGACACACACACATATATATATATATA [CACACA_site5030],10.1 ± 0.54
11,TCTTAATATGGTAATACACACTAATATACTTTTGTT [CACACA_site4969],8.55 ± 0.31
12,TTTAATTAAAATATATGTACATATATATATATATAT [XGTACX_site4517],10.4
13,ACAAAAGGGGAATACACACACATATATATATATATA [CACACA_site2215],10.2 ± 0.52
14,AATATTTATTTTATATGTACATAATTTATTTTTAAT [XGTACX_site776],8.63 ± 0.32
15,TAATGAAAAAATAAAAGAATAAATAAATAAATAAAT [TGCATGCA_negctrl_site130],8.77 ± 0.3
16,ATATATATATATATATGTACATATTTTTAATTATAA [XGTACX_site7444],9.86 ± 0.13
17,TATAAATAAAAACACACACACACATATATATATATA [CACACA_site2268],9.99 ± 0.39
18,ATGTAGAATTGTAAATGTACATGAAACACATATTCA [XGTACX_site3436],8.79 ± 0.34

row,Sequence,gcPBM binding intensity (ln)
1,AAAATAAAAATAACAACACACATATACTATAATATT [CACACA_site2769],8.7 ± 0.46
2,TTTTTTTTTTTTGTCACACATATGGAATATATCTAT [CACACA_site5899],8.54 ± 0.54
3,CACAAAAATAGACACACACACATATAAATAAATATA [CACACA_site6598],8.62 ± 0.47
4,AATATATAAACACGTACACACACATATATGTATATA [CACACA_site9168],8.73 ± 0.43
5,TTTGAGATGTGGTGTACACAAAATTAGGTACACATC [CACACA_site5773],8.92 ± 0.33
6,ATATATATATATATATGTACATACATACATAGAACT [XGTACX_site2214],10.4 ± 0.3
7,ATATATATATATATATGTACATATGTTAGGATCAAA [XGTACX_site8626],10.2 ± 0.33
8,AGTATACACAGACACACACACACATATATATATATA [CACACA_site8510],10.2 ± 0.23
9,TATATGGAGAGATATGCACACTGTATGAATGCCCCC [CACACA_site8853],10.3 ± 0.33
10,TAAATATATATATAAGTGCATTATATATATATATAA,8.58 ± 0.028
11,GTTGCAATTAACACTAGTACATATAAGTAGTTTATT [XGTACX_site2063],8.72 ± 0.18
12,TTTATGTGTATTAAGTGTACACATATAGTGTATTTT [XGTACX_site999],8.42 ± 0.31
13,AATAAATTACTATGTACACACATAAGAGTATAAATA [CACACA_site6940],8.56 ± 0.32
14,CCTAATTTTATTAGGGTGCATTTTTAGTTAAATATA,8.48 ± 0.27
15,TTTTTTTTTGGGGGTGCATGCAAGACATATATTTAA [TGCATGCA_site228],10.43 ± 0.028
16,TATTATATATATGTTGACATATTTGTACACTCCACT [TGCATGCA_negctrl_site200],8.79 ± 0.61
17,CACCCACTAATAAACACACACATATATATATATATA [CACACA_site389],10.2 ± 0.35
18,TCAATAAATATACATACATGCATACATACATACATA [TGCATGCA_site197],8.72 ± 0.47
